Consider nine compounds from PubChem BioAssay (NCI).

The panel holds about 83,000 compounds, 20% with a hit somewhere; the sample as a whole holds those more often.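 Treatment: one concentration, 48 hours, 96-well format. Scoring: percent growth, with anything below 10 considered active.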 Values without a mark were called inactive. Activity calls are given as the source filed them.

Among the test systems are SR leukemia; RPMI-8226 leukemia; OVCAR-8 ovarian; OVCAR-5 ovarian; OVCAR-4 ovarian; SK-OV-3 ovarian; IGROV1 ovarian; OVCAR-3 ovarian; HS 578T breast; NCI/ADR-RES ovarian; T-47D breast; BT-549 breast; MDA-MB-435 melanoma; SW-620 colon; MCF7 breast; HCT-116 colon; HCC-2998 colon; KM12 colon.
Assay in all cases: NCI-60 one-dose screen, 48 h (100 = growth as untreated, 0 = no growth, -100 = all killed)
What all share (conditions): 10 µM unless noted

Turning to `CC(O)C(N)=O` (configuration not stated), the growth is 102% in the experiment on SR leukemia; 111% in the experiment on RPMI-8226 leukemia; 110% with OVCAR-8 ovarian; 101% in the experiment with OVCAR-5 ovarian; 97.4% with OVCAR-4 ovarian; 110% in the experiment on SK-OV-3 ovarian. Besides, the growth in the experiment with IGROV1 ovarian was 116%; in the experiment with OVCAR-3 ovarian, 107%; in the experiment with HS 578T breast it was 108%; in the experiment on NCI/ADR-RES ovarian it was 118%; with T-47D breast, 94.7%; in the experiment with BT-549 breast, 102%. In addition, the growth was 103% in the experiment on MDA-MB-435 melanoma; 105% in the experiment with SW-620 colon; 94.6% in the experiment with MCF7 breast; 94.2% with HCT-116 colon; 100% with HCC-2998 colon; 103% in the experiment with KM12 colon.

Turning to `CC[n+]1c(C)ccc2cc(C)ccc21`, the growth in the experiment with SR leukemia was 94.4%; in the experiment on RPMI-8226 leukemia it was 101%; with OVCAR-8 ovarian it was 88.4%; in the experiment with OVCAR-5 ovarian, 109%; with OVCAR-4 ovarian it was 106%; with SK-OV-3 ovarian, 97.8%. For the same compound, the growth with IGROV1 ovarian was 104%; in the experiment with OVCAR-3 ovarian, 104%; with HS 578T breast it was 112%; in the experiment with NCI/ADR-RES ovarian, 104%; in the experiment on T-47D breast, 91.3%; with BT-549 breast it was 95%. For the same compound, the growth in the experiment on MDA-MB-435 melanoma is 118%; in the experiment with SW-620 colon, 99.5%; in the experiment with MCF7 breast, 94.1%; with HCT-116 colon it was 97.1%; in the experiment with KM12 colon, 80.7%.

For `C[C@@H](c1ccc2c(c1)[nH]c1ccc(Cl)cc12)c1nc2ccccc2[nH]1`, the growth in the experiment with SR leukemia was 74.3%; in the experiment on RPMI-8226 leukemia, 81.3%; in the experiment on OVCAR-8 ovarian, 93%; with OVCAR-5 ovarian it was 112%; with OVCAR-4 ovarian it was 94%; with SK-OV-3 ovarian it was 105%. The growth is 80.6% in the experiment with IGROV1 ovarian; 86.7% in the experiment on OVCAR-3 ovarian; 105% with HS 578T breast; 91% with NCI/ADR-RES ovarian; 62.3% in the experiment with T-47D breast; 83.4% in the experiment with BT-549 breast. Moreover, the growth in the experiment with MDA-MB-435 melanoma is 103%; with SW-620 colon, 95.2%; with MCF7 breast it was 27.6%; in the experiment on HCT-116 colon, 93.5%; in the experiment on HCC-2998 colon, 100%; with KM12 colon it was 90.7%.

For `CCOC(=O)C1=C(C(F)(F)F)NC(=S)NC1CN1C(=O)c2ccccc2C1=O` (configuration not stated), the growth with SR leukemia was -89% (active); in the experiment with RPMI-8226 leukemia, 68.5%; in the experiment on OVCAR-8 ovarian, 116%; with OVCAR-5 ovarian, 95.7%; in the experiment on OVCAR-4 ovarian, 117%; in the experiment on SK-OV-3 ovarian, 117%. In addition, the growth in the experiment on IGROV1 ovarian was 104%; in the experiment on OVCAR-3 ovarian it was 108%; in the experiment on HS 578T breast, 109%; with NCI/ADR-RES ovarian, 112%; with T-47D breast, 107%; in the experiment on BT-549 breast, 118%. For the same compound, the growth in the experiment on MDA-MB-435 melanoma was 118%; with SW-620 colon it was 93.1%; with MCF7 breast it was 88.4%; with HCT-116 colon it was 103%; in the experiment with HCC-2998 colon it was 63.3%; with KM12 colon, 111%.

`O=P(OCCCl)(OCCCl)C(O)c1ccccc1Cl` (configuration not stated): the growth is 89.3% in the experiment on SR leukemia; 110% in the experiment with RPMI-8226 leukemia; 104% in the experiment with OVCAR-8 ovarian; 107% with OVCAR-5 ovarian; 111% in the experiment with OVCAR-4 ovarian; 104% with SK-OV-3 ovarian. Besides, the growth with IGROV1 ovarian was 98.6%; with OVCAR-3 ovarian, 96.8%; with HS 578T breast, 106%; with NCI/ADR-RES ovarian it was 109%; in the experiment on T-47D breast, 98.2%; with BT-549 breast, 107%. Moreover, the growth with MDA-MB-435 melanoma was 102%; in the experiment on SW-620 colon it was 111%; with MCF7 breast it was 99%; with HCT-116 colon, 107%; in the experiment on KM12 colon, 104%.

Turning to `CCOC(=O)c1cc(C(=O)c2ccc(Br)cc2)n2cc(C)cc(C)c12`, the growth in the experiment on SR leukemia is 98.1%; in the experiment with RPMI-8226 leukemia, 83.7%; in the experiment with OVCAR-8 ovarian it was 102%; in the experiment with OVCAR-5 ovarian, 115%; in the experiment with OVCAR-4 ovarian, 91.6%; in the experiment with SK-OV-3 ovarian it was 86.2%. Further, the growth with IGROV1 ovarian is 102%; with OVCAR-3 ovarian it was 104%; with HS 578T breast, 89.2%; in the experiment with NCI/ADR-RES ovarian, 99.6%; in the experiment on T-47D breast, 80.3%; in the experiment with BT-549 breast, 79%. Further, the growth is 102% with MDA-MB-435 melanoma; 103% with SW-620 colon; 90% in the experiment with MCF7 breast; 75.3% in the experiment with HCT-116 colon; 102% in the experiment on HCC-2998 colon; 98.9% in the experiment with KM12 colon.

On to `O=C(/C=C1\C(=O)N(Cc2ccccc2)c2ccccc21)c1ccc(OCCN2CCCCC2)cc1`, for which the growth with SR leukemia is -21.6% (active); in the experiment with RPMI-8226 leukemia, -33.9% (active); with OVCAR-8 ovarian, 7.86% (active); in the experiment on OVCAR-5 ovarian it was 39.8%; in the experiment on OVCAR-4 ovarian, -22.3% (active); in the experiment with SK-OV-3 ovarian, 99.7%. In addition, the growth is 6.02% (active) in the experiment on IGROV1 ovarian; -37% (active) in the experiment with OVCAR-3 ovarian; 77.7% in the experiment with HS 578T breast; 65.7% in the experiment on NCI/ADR-RES ovarian; -56.3% (active) in the experiment on T-47D breast; 80.4% in the experiment with BT-549 breast. In addition, the growth was 96.1% in the experiment with MDA-MB-435 melanoma; -45.7% (active) with SW-620 colon; -3.84% (active) in the experiment with HCT-116 colon; 93.8% in the experiment with HCC-2998 colon; 80.6% in the experiment with KM12 colon.

As to `COc1cccc(Cn2cc3c(c2)-c2oncc2CC3)c1`, the growth with SR leukemia was 13.8%; in the experiment on RPMI-8226 leukemia, 37.6%; with OVCAR-8 ovarian it was 32.3%; in the experiment with OVCAR-5 ovarian it was 42.6%; in the experiment on OVCAR-4 ovarian, 50.9%; with SK-OV-3 ovarian, 1.4% (active). For the same compound, the growth in the experiment on IGROV1 ovarian is 20.1%; in the experiment on OVCAR-3 ovarian, -30.4% (active); in the experiment on HS 578T breast, 8.85% (active); in the experiment on NCI/ADR-RES ovarian it was 6.75% (active); with T-47D breast it was 65.2%; in the experiment on BT-549 breast, 66%. For the same compound, the growth is -47% (active) with MDA-MB-435 melanoma; 26.4% in the experiment with SW-620 colon; 18.4% in the experiment on MCF7 breast; 8.74% (active) in the experiment with HCT-116 colon; 5.03% (active) in the experiment with KM12 colon.

Consider `CCCCCCC(=O)C(C)C`, for which the growth in the experiment on SR leukemia was 90.7%; with RPMI-8226 leukemia, 105%; in the experiment on OVCAR-8 ovarian it was 99.1%; with OVCAR-5 ovarian it was 110%; in the experiment with OVCAR-4 ovarian it was 110%; with SK-OV-3 ovarian it was 110%. Moreover, the growth was 102% in the experiment with IGROV1 ovarian; 107% in the experiment on OVCAR-3 ovarian; 105% with HS 578T breast; 103% in the experiment with NCI/ADR-RES ovarian; 110% in the experiment on T-47D breast; 102% in the experiment on BT-549 breast. The growth in the experiment on MDA-MB-435 melanoma was 103%; in the experiment with SW-620 colon it was 106%; in the experiment with MCF7 breast, 102%; in the experiment on HCT-116 colon, 101%; with KM12 colon it was 103%.
